Results: PubChem BioAssay (NCI)
About 83,000 compounds went through this panel and 20% of them were active in at least one assay; those are over-represented in the sample as a whole.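 A percent growth of 40 corresponds to 60% growth inhibition; 0 means no net growth; -100 means all cells died. Active threshold: below 10.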 A number with no mark means an inactive call. Active and inactive are the calls of the source.

Key:
Experiment in all cases: NCI-60 one-dose screen, 48 h (100 = growth as untreated, 0 = no growth, -100 = all killed)
Conditions in all cases: 10 µM unless noted
[1] = tested on: NCI-H23 lung
[2] = tested on: NCI-H226 lung
[3] = tested on: NCI-H322M lung
[4] = tested on: HOP-62 NSCLC
[5] = tested on: NCI-H460 lung
[6] = tested on: HOP-92 NSCLC
[7] = tested on: NCI-H522 lung
[8] = tested on: A549/ATCC NSCLC
[9] = tested on: 786-0 renal
[10] = tested on: COLO 205 colon

Compound	growth [1]	growth [2]	growth [3]	growth [4]	growth [5]	growth [6]	growth [7]	growth [8]	growth [9]	growth [10]
Cc1cccc(Cl)c1NC(=O)c1ccc2nc(NC(=O)NCCN(C)C)sc2c1	103%	100%	101%	60.3%	107%	64.1%	77.5%	102%	87.7%	45.1%
CCOC(=O)c1nc(Nc2ccc(NC(=O)Nc3ccc(F)cc3)cc2)c2ccccc2n1	92.3%	90.4%	97%	97.6%	99.1%	106%	98.5%	102%	106%	108%
OB(O)c1cccc(-c2nc3ccc4[nH]ncc4c3c3c2CCCC3)c1	73%	81.6%	45%	42.3%	32.6%	47.6%	62.9%	41.8%	41.4%	41.7%
CN(C)CCCC1(c2ccc(F)cc2)OCc2cc(-c3cncc4ccccc34)ccc21 (stereo not given)	77.6%	77.2%	51.5%	65%	10.6%	49.5%	42.9%	46.9%	46.8%	16.3%
CN(C)CCNc1nc2c3cc(Cl)ccc3nn2c2ccccc12	45.5%	61.1%	40.2%	43.9%	15.8%	36.8%	67%	31.5%	38.1%	26.3%
Fc1cc2c(cc1Cl)N(c1ncnc3ccc(-c4cnc5[nH]ncc5c4)cc13)CC2	73.3%	49.5%	52.1%	54.8%	54.7%	34.5%	55.9%	44%	65%	79.2%
Cc1nn(-c2ccccc2)c(Oc2ccccn2)c1-c1nc2ccccc2s1	87.7%	93.8%	93.3%	112%	106%	80.9%	82.2%	92.9%	104%	110%
COc1ccc2cc(C(=O)c3coc4ccc(O)cc34)ccc2c1	96%	104%	95.8%	94.9%	105%	95.4%	72.9%	92.8%	94.1%	101%
Brc1c2c(c(Br)c3ccccc13)CCCC2	97.7%	85.8%	99.6%	84%	111%	80.9%	75.5%	79.7%	102%	102%
Cc1ccc(-c2nc3nc(-c4ccccc4)nc(N4CCNCC4)c3o2)cc1	-73.7% (active)	-68.6% (active)	-95.9% (active)	-92.9% (active)	-72.4% (active)	-73.5% (active)	-79.2% (active)	-84.5% (active)	-84.5% (active)	-92.4% (active)
Cn1cc(-c2nonc2-c2c[nH]c3ccc(Br)cc23)c2cc(Br)ccc21	39.9%	44.8%	32.1%	29.1%	13.3%	55.6%	24.3%	30.8%	34.3%	49.1%
COc1cc(OC)cc(C2=C3CC[C@@H]4[C@H](CC[C@]5(C)C(=O)CC[C@@H]45)C3=CC3C(O)c4cccnc4N4C(=O)COC234)c1 (stereo not given in full)	98.6%	102%	114%	95.3%	103%	104%	90.3%	94.2%	98.5%	109%
CCCC(O)Cn1ncc(C(=O)OCC)c1NC(=O)NCc1ccccc1F (stereo not given)	81.1%	96.8%	95.6%	105%	97.8%	92.1%	57%	82.4%	95.6%	116%
O=C(Nc1ncc(Cc2ccc(Cl)c(C(F)(F)F)c2)s1)c1ccc2nnsc2c1	37.4%	66.5%	69.2%	51.5%	27.2%	64.9%	38.7%	40.7%	53.2%	57.3%
CO[C@H]1/C=C(/C)CCC[C@H](C)[C@H](O)[C@@H](C)C(=O)C(C)(C)[C@@H](O)CC(=O)O[C@@H]1/C(C)=C/c1csc(C)n1	34.7%	50.3%	12.8%	29.4%	6.16% (active)	66.6%	-29.1% (active)	17.5%	57.1%	-53% (active)
CCOc1ccc(NC(=O)CSc2oc(-c3ccccc3)nc2S(=O)(=O)c2ccc(F)cc2)cc1	65.8%	80.2%	75.5%	58.2%	53.9%	31.1%	67.8%	46%	45.5%	93.2%
O=C(Nc1cccnc1Nc1ccc(F)cc1)c1cn(Cc2cccc(Oc3ccccc3)c2)nn1	74%	76.6%	78.9%	84.7%	80.4%	84.8%	64.7%	61%	79.2%	91.6%
COc1ccc(/C=C2\COc3ccc(O)c(O)c3C2=O)cc1	33.2%	67.4%	47.9%	10.8%	19.2%	-6.45% (active)	-60.5% (active)	38.1%	-40.9% (active)	66.2%
COc1ccc2c(c1)c(-c1noc(C(=O)c3cn(C)c4ccc(Br)cc34)n1)cn2C	99.3%	93.8%	97%	93.9%	105%	108%	76.9%	84.5%	112%	110%
COP(=O)(OC)C(C)(C)CC(=O)CC(C#N)(C#N)C(C#N)C#N	98.7%	92.9%	99.3%	98.1%	112%	55.9%	101%	104%	105%	107%
N#Cc1cccc(F)c1	106%	109%	115%	110%	118%	113%	102%	109%	101%	114%
CN1C(=O)N(C)C2Nn3c(s/c(=C\c4ccc(C(F)(F)F)cc4)c3=O)=NC21 (stereo not given)	99.4%	96.3%	101%	115%	107%	110%	93.4%	104%	105%	118%

Compound	growth [1]	growth [2]	growth [3]	growth [4]	growth [5]	growth [6]	growth [7]	growth [8]	growth [9]	growth [10]
CC1(C)CCC(S(=O)(=O)c2ccc3c(c2)/C(=N\O)c2cc(S(=O)(=O)N4CCC(O)(c5cccc(C(F)(F)F)c5)CC4)ccc2-3)CC1	-48.7% (active)	-55.9% (active)	-38.5% (active)	-92.1% (active)	-84.5% (active)	-36% (active)	-81.4% (active)	-83.9% (active)	-87.3% (active)	-90% (active)
CCC(=C(c1ccc(OCCN2CCCC2)cc1)c1ccc(OCCN2CCCC2)cc1)c1ccc(Cl)cc1	77.1%	105%	20%	60.2%	-86.9% (active)	38.7%	23.5%	-28% (active)	-94.2% (active)	-64.8% (active)
O=C1C(Cl)=C(Nc2ccc(O)cc2)C(=O)N1Cc1ccc(Cl)cc1	85.2%	84.5%	77%	84.2%	78.9%	69.7%	51.9%	71.6%	70.6%	35.8%
COc1cccc([C@H]2c3[nH]c4ccccc4c3C[C@H]3C(=O)N(CCCCCCC(=O)NO)CC(=O)N23)c1	66.8%	88.7%	80.2%	68.6%	72.9%	-1.94% (active)	25.6%	94.9%	87.8%	60.2%
CC(=O)N1N=C(c2ccc(Nc3nc(Nc4ccc(Cl)cc4)nc(Nc4ccc(Cl)cc4)n3)cc2)CC1c1ccco1 (stereo not given)	85.4%	100%	103%	91.9%	96.9%	99.9%	68.4%	72.1%	86.7%	109%
Oc1ccc(CCn2c(O)c(/C=C3\CN=c4ccccc4=N3)sc2=S)cc1	59.1%	88.7%	78.7%	65.8%	83.3%	-14.4% (active)	18.5%	82.1%	28.3%	103%
COc1ccc(-c2nc3c(c(-c4ccccc4)nn3-c3ccccc3)c(-c3ccc(N4CCOCC4)cc3)c2C#N)cc1	94%	102%	102%	104%	97.4%	99.4%	103%	103%	82.4%	124%
Cn1cc(-c2csc(-c3ccc(Cl)cc3)n2)c2cccnc21	-49.3% [100 µM] (active)	-14.3% [100 µM] (active)	-8.35% [100 µM] (active)	-53.7% [100 µM] (active)	-16.4% [100 µM] (active)	-69.2% [100 µM] (active)	9.55% [100 µM] (active)	9.96% [100 µM] (active)	-61.4% [100 µM] (active)	-65.8% [100 µM] (active)
CC12CCC3c4ccccc4CCC3(CO1)C2 (stereo not given)	98.3%	95.8%	94.7%	95.5%	105%	105%	94.6%	106%	118%	101%
CCN(C(=O)N1CCN(c2cc3c(cc2F)c(=O)c(C(=O)O)cn3C2CC2)CC1)c1nc(-c2ccc(Cl)cc2)cs1	3.93% (active)	11.9%	11%	14.2%	8.51% (active)	-19.2% (active)	1.67% (active)	12.9%	12.7%	0.749% (active)
Fc1cccc(CNc2c3ccccc3nc3ccccc23)c1F	60.6%	72.9%	63.4%	72.7%	48%	2.67% (active)	53.8%	56.7%	65.4%	40.9%
COc1ccc(C(=S)N2CCN(c3ccccc3Cl)CC2)cc1OC	117%	98.1%	86.6%	90.9%	115%	86%	85.8%	115%	97.5%	99.5%
O=C(Nc1ccc(NC(=O)c2cc(=O)[nH]c3ccccc23)cc1)Nc1cccc(C(F)(F)F)c1	62.3%	87.9%	62.5%	-7.24% (active)	15.3%	42.6%	72.3%	86.3%	99.3%	70.1%
Clc1ccc2c(c1)N(c1ncnc3ccc(-c4cnc5[nH]ncc5c4)cc13)CC2	52.5%	24.4%	11.8%	24.4%	20.1%	-1.84% (active)	40.2%	6.23% (active)	18.1%	31.1%
c1cnc2[nH]cc(-c3csc(-c4cn(CCCN5CCOCC5)c5ccccc45)n3)c2c1	68.1%	61.5%	80.2%	48.7%	45.4%	12%	56.9%	54.4%	28.4%	31.2%
Cc1nnc(NC(=O)c2nc(S(=O)(=O)Cc3ccc(F)cc3)ncc2Cl)s1	90.5%	98.7%	93.8%	86.1%	105%	-85.7% (active)	-67.3% (active)	79.3%	48.3%	-18.8% (active)
O=C(Nc1ccc(-c2nc(N3CCOCC3)c3cccn3n2)cc1)Nc1cccnc1	17.2%	-5.75% (active)	0.902% (active)	-3.37% (active)	7.47% (active)	-22.5% (active)	4.32% (active)	0.989% (active)	-12.7% (active)	6.07% (active)
Brc1ccc2[nH]cc(-c3nonc3-c3c[nH]c4ccccc34)c2c1	45.2%	66.7%	30.9%	43.4%	12.2%	32.1%	13.6%	35.9%	67.3%	36.3%
Oc1ccc(CN2CCC(N3CCCCC3)CC2)c2cccnc12	19%	69.8%	31.3%	5.32% (active)	9.43% (active)	-11.8% (active)	-1.28% (active)	17.4%	48.2%	112%
COC(=O)c1c2c(c(C)[n+]([O-])c1C)C(=O)C=C(NCc1ccc(Br)cc1)C2=O	-44.8% (active)	-42.9% (active)	-14.9% (active)	-77.2% (active)	-53.8% (active)	-53.8% (active)	-44.8% (active)	-28.2% (active)	-8.26% (active)	-69.8% (active)
O=C1/C(=C/c2ccc(Cl)c(Cl)c2)CN(C(=O)C(Cl)Cl)C/C1=C\c1ccc(Cl)c(Cl)c1	-66.3% (active)	-31.2% (active)	-22.8% (active)	-21.8% (active)	-55.8% (active)	-53% (active)	-35.1% (active)	7.18% (active)	-90.7% (active)	-47.1% (active)
